The full data set covers some 8,800 targets. This sample favours those with a hit. About 0.5% of all pairs of compound and target were hits.
How the values were obtained:
Assay in all cases: log2 fold change, soluble protein after heating vs DMSO (PISA); higher = thermal stabilisation; K562 lysate, 10 uM; active = over 0.2 and 3.5 SD of the protein, either way, in both replicates (recomputed)
[1] = compound: C#Cc1cccc(Nc2ncnc3cc(OCCOC)c(OCCOC)cc23)c1 [erlotinib]
Procedure, shortened: (§1)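 K562 pellets were dounce-homogenised in PBS pH 7.4 containing 1 mM MgCl2, and the crude extract, at 1 mg/mL protein, was exposed to 10 μM compound for 30 min. Aliquots were heated for 3 min across 48°C-58°C, pooled, brought to 0.5% NP-40 at 4°C and spun at 21,000xg for 90 min, with the supernatant taken as soluble protein. TMTpro 16plex LC-MS/MS with equalised channel sums quantified that protein. Values are log-two fold changes in thermal stability relative to solvent controls, taken from duplicates.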

[2] = compound: C/C(=N\NC(=O)C1=CC(=CC=C1)S(=O)(=O)N2CCOCC2)/C3=C(C=CC(=C3)Cl)O
Procedure, shortened: as §1

[3] = compound: C1=CC(=CC=C1C2=NC3=C(N2)C=C(C=C3)C(=O)N)OC4=CC=C(C=C4)Cl
Procedure, shortened: as §1

[4] = compound: C1=CC2=C(C=CC(=C2)/C=C\3/C(=O)NC(=NCC4=CC=CS4)S3)N=C1
Procedure, shortened: as §1

[5] = compound: C1=CC2=NC=CN=C2C=C1/C=C/3\C(=O)NC(=O)S3
Procedure, shortened: as §1

[6] = compound: C1=CC=C(C=C1)C2=NC(=C(N2)C3=CC=NC=C3)C4=CC(=C(C=C4)Cl)O
Procedure, shortened: as §1

[7] = compound: C1=CC=C2C(=C1)C3=NNC4=CC=CC(=C43)C2=O
Procedure, shortened: as §1

[8] = compound: C1CCN(C1)C(=O)NC2=CC=CC(=C2)NC3=NC=C(C(=N3)NCCC4=CN=CN4)Br
Procedure, shortened: as §1

[9] = compound: C1CN(CCC1(CC2=CC=C(C=C2)Cl)N)C3=NC=NC4=C3C=CN4
Procedure, shortened: as §1

[10] = compound: C1COCCN1CCN2C3=CC=CC=C3N=C2NC(=O)C4=CC(=CC=C4)[N+](=O)[O-] [IRAK-1-4 Inhibitor I]
Procedure, shortened: as §1

[11] = compound: C=CC(=O)N1CCC[C@@H](n2nc(-c3ccc(Oc4ccccc4)cc3)c3c(N)ncnc32)C1 [ibrutinib]
Procedure, shortened: as §1

[12] = compound: CC(=O)c1cnc2ccc(-c3cc(Cl)c(O)c(Cl)c3)nc2c1N[C@H]1CC[C@H](CN(C)C)CC1
Procedure, shortened: as §1

[13] = compound: CC(C)(C)Cn1c(N)nc2ccc(-c3[nH]c(C(C)(C)C)nc3-c3ccc(F)cc3)nc21 [ralimetinib]
Procedure, shortened: as §1

[14] = compound: CC(C)(O)CC(=O)NCCn1ccc2ncnc(Nc3ccc(Oc4cccc(C(F)(F)F)c4)c(Cl)c3)c21
Procedure, shortened: as §1

[15] = compound: CC(C)C1=C2N=C(C=C(N2N=C1)NCC3=CC=CC=C3)NCCCCCCN
Procedure, shortened: as §1

[16] = compound: CC1=C(C(CC(=O)N1)C2=CC=C(C=C2)C(F)(F)F)C(=O)NC3=C(C=C4C(=C3)C=NN4)F
Procedure, shortened: as §1

[17] = compound: CC1=C(C2=C(C=C1)C(=O)C3=CC=CC=C3N2CCCN)C
Procedure, shortened: as §1

[18] = compound: CC1=C(C=C(C=C1)NC(=O)C2=CC(=CC=C2)C(C)(C)C#N)NC3=CC4=C(C=C3)N=CN(C4=O)C
Procedure, shortened: as §1

[19] = compound: CC1=C(C=C(C=C1)NC(=O)C2=CC(=CC=C2)N(C)C)NC(=O)C3=CC=C(C=C3)O
Procedure, shortened: as §1

[20] = compound: CC1=CC=C(C=C1)SC2=C3C=C(SC3=CN=C2)C(=O)N
Procedure, shortened: as §1

Measured: log2 fold change

CARD9 (UniProt Q9H257)
UniProt Q9H257, sequence (Q9H257 whole entry, looked up): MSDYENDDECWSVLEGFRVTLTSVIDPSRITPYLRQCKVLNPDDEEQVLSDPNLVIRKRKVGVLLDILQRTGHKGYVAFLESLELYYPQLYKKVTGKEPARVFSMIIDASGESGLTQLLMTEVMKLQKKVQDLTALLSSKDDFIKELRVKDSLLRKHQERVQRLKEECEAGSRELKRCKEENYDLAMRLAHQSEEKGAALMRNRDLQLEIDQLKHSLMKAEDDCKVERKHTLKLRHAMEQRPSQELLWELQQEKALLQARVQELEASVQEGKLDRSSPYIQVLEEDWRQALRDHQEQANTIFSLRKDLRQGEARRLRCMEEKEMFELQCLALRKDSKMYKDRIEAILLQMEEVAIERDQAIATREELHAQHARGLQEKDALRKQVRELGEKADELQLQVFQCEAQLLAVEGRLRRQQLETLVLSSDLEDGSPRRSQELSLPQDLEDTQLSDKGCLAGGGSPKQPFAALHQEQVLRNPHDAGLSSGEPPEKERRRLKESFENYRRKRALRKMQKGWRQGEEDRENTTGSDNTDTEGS
inactive: [1] 0.035 | [2] -0.024 | [3] -0.029 | [4] -0.02 | [5] -0.024 | [6] -0.009 | [7] 0.033 | [8] 0.015 | [9] -0.003 | [10] 0.017 | [11] -0.034 | [12] 0.037 | [13] 0.014 | [14] -0.029 | [15] 0.019 | [16] -0.022 | [17] -0.027 | [18] -0.005 | [19] -0.008 | [20] -0.038

CHCHD4 isoform 2 (UniProt Q8N4Q1)
UniProt Q8N4Q1, sequence (Q8N4Q1 whole entry, looked up): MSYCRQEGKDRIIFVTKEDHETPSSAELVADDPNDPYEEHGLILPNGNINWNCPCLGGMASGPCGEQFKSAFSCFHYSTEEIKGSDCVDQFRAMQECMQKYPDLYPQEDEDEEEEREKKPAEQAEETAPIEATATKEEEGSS
inactive: [1] -0.069 | [2] -0.06 | [3] -0.068 | [4] -0.028 | [5] -0.111 | [6] -0.018 | [7] -0.073 | [8] -0.044 | [9] 0.009 | [10] 0.016 | [11] 0.076 | [12] -0.041 | [13] 0.034 | [14] -0.091 | [15] -0.015 | [16] 0.076 | [17] 0.002 | [18] 0.039 | [19] 0 | [20] 0.013

CCNY (UniProt Q8ND76)
UniProt Q8ND76, sequence (Q8ND76 whole entry, looked up): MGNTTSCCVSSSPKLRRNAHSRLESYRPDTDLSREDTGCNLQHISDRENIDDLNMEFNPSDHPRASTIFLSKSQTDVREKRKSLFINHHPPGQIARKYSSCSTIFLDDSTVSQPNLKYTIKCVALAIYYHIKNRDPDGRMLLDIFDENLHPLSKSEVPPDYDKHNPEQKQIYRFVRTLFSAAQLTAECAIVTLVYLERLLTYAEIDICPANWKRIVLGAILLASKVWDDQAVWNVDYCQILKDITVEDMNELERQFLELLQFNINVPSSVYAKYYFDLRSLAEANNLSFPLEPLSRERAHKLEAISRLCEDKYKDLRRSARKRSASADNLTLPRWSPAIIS
inactive: [1] -0.082 | [2] -0.033 | [3] 0.041 | [4] -0.037 | [5] 0.052 | [6] 0 | [7] 0.168 | [8] -0.016 | [9] -0.032 | [10] 0.063 | [11] 0 | [12] -0.013 | [13] -0.046 | [14] -0.099 | [15] 0.014 | [16] -0.036 | [17] 0.023 | [18] 0.063 | [19] 0.078 | [20] 0.001

ATP11A (UniProt P98196)
UniProt P98196, sequence (P98196 whole entry, looked up): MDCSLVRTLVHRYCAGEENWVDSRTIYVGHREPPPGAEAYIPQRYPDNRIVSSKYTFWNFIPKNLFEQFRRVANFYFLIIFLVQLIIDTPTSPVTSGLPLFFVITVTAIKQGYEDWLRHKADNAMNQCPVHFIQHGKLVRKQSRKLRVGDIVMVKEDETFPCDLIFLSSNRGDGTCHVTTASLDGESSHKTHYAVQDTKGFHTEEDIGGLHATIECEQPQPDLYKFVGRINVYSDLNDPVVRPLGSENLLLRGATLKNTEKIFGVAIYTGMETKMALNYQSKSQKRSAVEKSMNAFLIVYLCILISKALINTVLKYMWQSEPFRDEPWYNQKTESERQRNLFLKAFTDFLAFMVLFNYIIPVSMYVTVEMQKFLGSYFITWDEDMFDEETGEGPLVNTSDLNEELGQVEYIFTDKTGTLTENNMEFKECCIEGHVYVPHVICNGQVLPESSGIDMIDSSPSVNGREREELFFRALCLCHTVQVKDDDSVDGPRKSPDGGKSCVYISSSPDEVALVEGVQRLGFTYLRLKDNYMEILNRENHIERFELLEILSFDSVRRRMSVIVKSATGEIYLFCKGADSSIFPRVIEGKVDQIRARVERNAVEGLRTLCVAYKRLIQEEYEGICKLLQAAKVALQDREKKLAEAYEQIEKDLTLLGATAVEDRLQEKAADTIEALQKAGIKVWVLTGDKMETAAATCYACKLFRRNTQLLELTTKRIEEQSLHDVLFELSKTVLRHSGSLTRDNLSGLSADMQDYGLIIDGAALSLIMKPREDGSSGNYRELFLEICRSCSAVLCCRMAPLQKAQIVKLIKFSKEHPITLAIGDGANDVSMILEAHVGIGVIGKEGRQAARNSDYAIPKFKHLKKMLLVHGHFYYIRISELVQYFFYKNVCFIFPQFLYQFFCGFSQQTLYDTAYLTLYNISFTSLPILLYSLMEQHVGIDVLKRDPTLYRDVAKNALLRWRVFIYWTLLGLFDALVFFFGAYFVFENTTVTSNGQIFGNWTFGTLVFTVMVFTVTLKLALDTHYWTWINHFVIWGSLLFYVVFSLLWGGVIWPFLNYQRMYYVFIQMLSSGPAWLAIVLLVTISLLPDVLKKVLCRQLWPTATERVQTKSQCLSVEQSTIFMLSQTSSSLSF
inactive: [1] -0.003 | [2] -0.067 | [3] -0.033 | [4] -0.011 | [5] -0.022 | [6] 0.016 | [7] 0.102 | [8] -0.005 | [9] -0.015 | [10] 0.087 | [11] -0.02 | [12] 0.091 | [13] 0.122 | [14] -0.046 | [15] -0.017 | [16] -0.019 | [17] -0.065 | [18] -0.006 | [19] -0.074 | [20] 0.02

BLM (UniProt P54132)
inactive: [1] -0.034 | [2] 0.061 | [3] -0.042 | [4] 0.011 | [5] 0.032 | [6] 0.079 | [7] -0.059 | [8] -0.026 | [9] -0.01 | [10] -0.02 | [11] 0.128 | [12] 0.026 | [13] -0.015 | [14] 0.031 | [15] -0.005 | [16] -0.019 | [17] 0.03 | [18] -0.058 | [19] 0.019 | [20] 0.036

CDC40 (UniProt O60508)
UniProt O60508, sequence (O60508 whole entry, looked up): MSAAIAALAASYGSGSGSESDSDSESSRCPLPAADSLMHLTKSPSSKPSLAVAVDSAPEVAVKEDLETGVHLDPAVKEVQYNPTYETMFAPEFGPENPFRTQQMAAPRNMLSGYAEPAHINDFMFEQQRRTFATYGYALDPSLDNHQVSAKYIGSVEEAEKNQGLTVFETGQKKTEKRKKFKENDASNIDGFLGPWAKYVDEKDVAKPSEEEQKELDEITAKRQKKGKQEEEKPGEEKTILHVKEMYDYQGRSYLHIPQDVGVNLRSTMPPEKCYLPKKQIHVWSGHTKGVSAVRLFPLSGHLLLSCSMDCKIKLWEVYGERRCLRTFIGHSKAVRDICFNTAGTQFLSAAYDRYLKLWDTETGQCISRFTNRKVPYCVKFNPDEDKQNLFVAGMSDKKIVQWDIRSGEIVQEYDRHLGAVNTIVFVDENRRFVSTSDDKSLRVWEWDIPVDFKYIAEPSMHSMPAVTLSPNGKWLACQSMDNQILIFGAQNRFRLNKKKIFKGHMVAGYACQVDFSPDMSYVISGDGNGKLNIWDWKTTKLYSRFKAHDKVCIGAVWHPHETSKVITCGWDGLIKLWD
inactive: [1] -0.036 | [2] -0.004 | [3] -0.009 | [4] -0.037 | [5] 0.015 | [6] -0.072 | [7] -0.059 | [8] -0.023 | [9] -0.035 | [10] 0.117 | [11] 0.02 | [12] 0.034 | [14] 0.016 | [15] -0.115 | [16] 0.084 | [17] -0.019 | [18] 0.056 | [19] 0.136 | [20] -0.028
active: [13] -0.219

C15orf41 (UniProt Q9Y2V0)
UniProt Q9Y2V0, sequence (Q9Y2V0 whole entry, looked up): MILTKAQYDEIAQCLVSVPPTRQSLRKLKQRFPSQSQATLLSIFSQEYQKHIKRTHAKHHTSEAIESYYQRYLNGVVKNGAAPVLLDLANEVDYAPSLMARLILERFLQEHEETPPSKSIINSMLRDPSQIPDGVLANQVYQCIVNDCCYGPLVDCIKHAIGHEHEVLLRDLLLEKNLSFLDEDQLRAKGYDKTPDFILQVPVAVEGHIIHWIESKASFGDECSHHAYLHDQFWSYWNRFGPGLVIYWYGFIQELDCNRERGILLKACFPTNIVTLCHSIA
inactive: [1] 0.008 | [2] 0.073 | [3] 0.032 | [4] 0.112 | [5] -0.097 | [6] 0.014 | [7] -0.04 | [8] -0.028 | [9] -0.076 | [10] -0.012 | [11] -0.028 | [12] -0.013 | [13] -0.018 | [14] -0.029 | [15] 0.063 | [16] 0.006 | [17] 0.045 | [18] 0.023 | [19] 0.13 | [20] -0.106

CDK5RAP3 isoform 4 (UniProt Q96JB5)
UniProt Q96JB5, sequence (Q96JB5 whole entry, looked up): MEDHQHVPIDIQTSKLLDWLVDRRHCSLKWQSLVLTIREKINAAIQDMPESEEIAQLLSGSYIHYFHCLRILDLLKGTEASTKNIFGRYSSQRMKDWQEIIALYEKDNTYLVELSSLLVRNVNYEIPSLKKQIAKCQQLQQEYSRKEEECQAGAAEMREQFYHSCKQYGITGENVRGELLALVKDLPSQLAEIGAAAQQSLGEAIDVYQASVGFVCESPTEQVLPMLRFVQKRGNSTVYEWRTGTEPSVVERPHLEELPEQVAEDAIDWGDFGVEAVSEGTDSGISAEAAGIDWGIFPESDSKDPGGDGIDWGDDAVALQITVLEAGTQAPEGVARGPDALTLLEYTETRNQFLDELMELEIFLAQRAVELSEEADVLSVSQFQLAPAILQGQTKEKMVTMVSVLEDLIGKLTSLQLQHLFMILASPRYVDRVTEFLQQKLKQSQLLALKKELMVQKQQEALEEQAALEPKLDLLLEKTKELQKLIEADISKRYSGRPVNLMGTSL
inactive: [1] 0.009 | [2] -0.068 | [3] -0.011 | [4] -0.018 | [5] 0.031 | [6] -0.002 | [7] -0.014 | [8] -0.016 | [9] 0.016 | [10] 0.022 | [11] -0.01 | [12] -0.001 | [13] -0.022 | [14] -0.022 | [15] -0.016 | [16] 0.004 | [17] 0.013 | [18] 0.025 | [19] 0.017 | [20] 0.014

BMS1 (UniProt Q14692)
inactive: [1] -0.029 | [2] -0.089 | [3] -0.027 | [4] 0.028 | [5] -0.046 | [6] 0.034 | [7] 0.039 | [8] 0.006 | [9] 0.01 | [10] -0.01 | [11] 0.095 | [12] 0.018 | [13] 0.018 | [14] -0.041 | [15] -0.008 | [16] -0.011 | [17] 0.007 | [18] 0.049 | [19] 0.034 | [20] 0.032

CEPT1 (UniProt Q9Y6K0)
UniProt Q9Y6K0, sequence (Q9Y6K0 whole entry, looked up): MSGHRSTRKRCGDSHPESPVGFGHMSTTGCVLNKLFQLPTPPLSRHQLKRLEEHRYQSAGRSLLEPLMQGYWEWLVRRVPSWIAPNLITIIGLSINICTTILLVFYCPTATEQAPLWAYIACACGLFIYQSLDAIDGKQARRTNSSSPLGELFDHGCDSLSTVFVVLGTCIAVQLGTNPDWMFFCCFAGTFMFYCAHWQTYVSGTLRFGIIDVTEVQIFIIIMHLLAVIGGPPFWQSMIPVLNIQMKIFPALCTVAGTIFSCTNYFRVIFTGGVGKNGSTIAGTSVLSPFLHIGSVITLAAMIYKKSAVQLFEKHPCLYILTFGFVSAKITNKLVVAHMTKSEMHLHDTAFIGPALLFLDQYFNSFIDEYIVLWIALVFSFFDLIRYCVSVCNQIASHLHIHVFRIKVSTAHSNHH
active: [3] -0.216
inactive: [1] 0.025 | [2] -0.005 | [4] 0.035 | [5] 0.032 | [6] -0.023 | [7] -0.015 | [8] 0 | [9] 0.081 | [10] 0.072 | [11] 0.011 | [12] 0.061 | [13] 0.009 | [14] -0.003 | [15] 0.032 | [16] 0.004 | [17] -0.008 | [18] 0.026 | [19] 0 | [20] 0.024

ATP13A1 (UniProt Q9HD20)
inactive: [1] 0.02 | [2] -0.09 | [3] -0.153 | [4] 0.024 | [5] -0.026 | [6] 0.02 | [7] -0.054 | [8] -0.04 | [9] 0.033 | [10] 0.015 | [11] -0.021 | [12] 0.048 | [13] 0.029 | [14] -0.104 | [15] 0.036 | [16] 0.005 | [17] -0.089 | [18] -0.108 | [19] 0.062 | [20] 0.007

CHAC2 (UniProt Q8WUX2)
UniProt Q8WUX2, sequence (Q8WUX2 whole entry, looked up): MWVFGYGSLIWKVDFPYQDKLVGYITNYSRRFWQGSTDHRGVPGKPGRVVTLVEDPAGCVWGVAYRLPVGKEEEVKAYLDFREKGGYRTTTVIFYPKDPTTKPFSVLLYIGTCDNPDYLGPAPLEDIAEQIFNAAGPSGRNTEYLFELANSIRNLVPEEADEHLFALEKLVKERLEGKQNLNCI
inactive: [1] 0.019 | [2] 0.097 | [3] 0.049 | [4] 0.022 | [5] -0.023 | [6] 0.055 | [7] -0.012 | [8] 0.032 | [9] 0.044 | [10] -0.038 | [11] -0.064 | [12] -0.014 | [13] -0.01 | [14] 0.043 | [15] -0.118 | [16] -0.026 | [17] -0.048 | [18] -0.016 | [19] 0.017 | [20] -0.031

ATP5PF isoform 2 (UniProt P18859)
UniProt P18859, sequence (P18859 whole entry, looked up): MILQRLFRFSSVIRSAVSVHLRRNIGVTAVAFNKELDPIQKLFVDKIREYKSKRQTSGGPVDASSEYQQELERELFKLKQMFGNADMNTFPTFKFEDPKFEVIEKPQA
inactive: [1] 0.063 | [2] 0.107 | [3] -0.021 | [4] 0.011 | [5] 0.017 | [6] 0.05 | [7] -0.01 | [8] -0.003 | [9] 0.09 | [10] -0.026 | [11] 0.069 | [12] -0.055 | [13] -0.003 | [14] 0.063 | [15] -0.053 | [16] -0.032 | [17] -0.055 | [18] 0.026 | [19] 0.05 | [20] 0.083

CCDC22 (UniProt O60826)
UniProt O60826, sequence (O60826 whole entry, looked up): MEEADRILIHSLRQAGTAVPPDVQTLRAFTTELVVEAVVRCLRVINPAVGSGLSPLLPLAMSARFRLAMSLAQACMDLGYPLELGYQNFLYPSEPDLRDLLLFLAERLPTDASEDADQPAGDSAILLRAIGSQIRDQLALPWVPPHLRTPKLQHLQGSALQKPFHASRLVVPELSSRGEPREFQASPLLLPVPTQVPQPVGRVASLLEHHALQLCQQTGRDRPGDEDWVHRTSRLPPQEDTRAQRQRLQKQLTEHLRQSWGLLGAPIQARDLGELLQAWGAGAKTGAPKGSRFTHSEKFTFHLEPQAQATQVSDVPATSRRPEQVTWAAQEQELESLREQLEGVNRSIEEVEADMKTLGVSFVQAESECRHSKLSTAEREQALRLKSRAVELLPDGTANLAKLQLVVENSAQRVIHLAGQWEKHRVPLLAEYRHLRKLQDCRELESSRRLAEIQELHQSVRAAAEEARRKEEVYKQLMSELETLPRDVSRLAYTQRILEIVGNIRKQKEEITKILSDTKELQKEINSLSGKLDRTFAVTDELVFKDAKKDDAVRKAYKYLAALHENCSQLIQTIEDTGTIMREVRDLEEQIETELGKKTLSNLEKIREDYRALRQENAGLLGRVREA
inactive: [1] -0.039 | [2] -0.007 | [3] 0.002 | [4] 0.02 | [5] -0.03 | [6] -0.017 | [7] -0.06 | [8] 0.007 | [9] 0.03 | [10] 0.011 | [11] 0.006 | [12] 0.033 | [13] -0.005 | [14] -0.045 | [15] -0.009 | [16] 0.005 | [17] 0.001 | [18] -0.01 | [19] 0.025 | [20] -0.027

CHD4 isoform 2 (UniProt Q14839)
inactive: [1] -0.02 | [2] 0.009 | [3] 0.007 | [4] 0.004 | [5] -0.016 | [6] -0.004 | [7] -0.013 | [8] -0.013 | [9] 0.031 | [10] -0.015 | [11] -0.003 | [12] -0.008 | [13] 0.026 | [14] 0.011 | [15] 0.025 | [16] 0.001 | [17] -0.037 | [18] 0.004 | [19] 0.006 | [20] 0.022

From the supplement of paper PMC10849652
